Calls of active or inactive are those of the source.
experiment: JC-1 mitochondrial signal, unstimulated adipocytes – cell-based, JC-1 fluorescence, 3T3-L1 adipocytes, 24 h, 100 nL compound, profiling panel (AID 1168); conditions: JC-1 mitochondrial fluorescence, higher = more signal, called active from +8 up or from −8 down
Further: test concentration not given here.

Row | Compound | z-score
1 | COc1ccc(C(=O)Nc2cccc(CN3C(=O)[C@@]4(O[C@@H](CCn5cc([C@H](O)c6ccccc6)nn5)[C@H]([Si](C)(C)c5ccc(OC)cc5)[C@H]4C)c4ccccc43)c2)cc1 | -0.694 (inactive)
2 | COC(=O)[C@@]1(Cc2ccc(F)cc2)[C@H]2c3cc(C(=O)N4CCCC4)n(CCc4ccc(OC)c(Br)c4)c3C[C@H]2CN1C(=O)c1ccccc1 | -0.317 (inactive)
3 | CC(C)N1C(=O)c2ccccc2[C@](C)(C(=O)NC2CC2)[C@@H]1c1ccc(CO)cc1 | 0.343 (inactive)
4 | CCCNC(=O)[C@@]1(C)c2ccccc2C(=O)N(Cc2ccc(OC(F)(F)F)cc2)[C@H]1c1ccc(CO)cc1 | 0.45 (inactive)
5 | C=CCC(OC(C)=O)[C@@H]1[C@@H](N(Cc2ccc(-c3cccc(C(F)(F)F)c3)o2)C(=O)Cc2ccc(OC)cc2)c2cc(OCCCO)ccc2N1C(=O)Cc1ccc(OC)cc1 (some centres not stated) | -0.709 (inactive)
6 | COC(=O)[C@@]1(Cc2ccccc2)[C@H]2c3cc(C(=O)N(C)C)n(Cc4cc(F)c(F)c(F)c4)c3C[C@H]2CN1C(=O)c1ccccc1 | -1.35 (inactive)
7 | C=C(C)[C@@H]1CC=C(C(O)C2C=CC3C(=O)N(Cc4ccccc4)C(=O)C3N2n2cnnc2)CC1 (some centres not stated) | -0.403 (inactive)

experiment: JC-1 mitochondrial signal, unstimulated myeloma cells – cell-based, JC-1 fluorescence, RPMI8226, 24 h, 100 nL compound, profiling panel (AID 1169); conditions: JC-1 mitochondrial potential fluorescence, higher = more signal

Row | Compound | z-score
8 | COC(=O)[C@@]1(Cc2ccc(OC)cc2)[C@H]2c3cc(C(=O)N4CCCC4)n(CCc4ccccn4)c3C[C@H]2CN1C(=O)c1ccccc1 | -0.161
9 | CC(=O)N1Cc2ccccc2C[C@@]2(N=C(c3ccc(OCCCO)cc3)O[C@H]2c2ccccc2)C1=O | -1.15
10 | CC(C)NC(=O)[C@@]1(c2ccc([N+](=O)[O-])cc2)CC(=O)N(C(C)C)[C@@H]1c1ccc(CO)cc1 | -1.03
11 | CC(C)C(O)C1C=CC2C(=O)N(C)C(=O)C2N1N1CCCCC1 (configuration not stated) | 0.643
12 | CCCC[C@@H]1C[C@H]1[C@@H](NC(=O)c1ccccc1)c1ccccc1 | 0.203
13 | CCN(CC)c1ccc(N2CC=CC34O[C@@H]5/C=C\CCCOC(=O)C5[C@H]3C(=O)N(CCCO)[C@@H]4C2=O)cc1 (some centres not stated) | -0.0632
14 | COc1ccc(C(O)C2C=CC3C(=O)N(c4ccccc4)C(=O)C3N2Nc2ccccc2)c2ccccc12 (configuration not stated) | -0.86
15 | O=[N+]([O-])c1ccc(C[n+]2ccc(CCCO)cc2)o1 | -0.614
16 | C[N+](C)(C)CCCCNC(=O)[C@H]1C[C@H]2C(=O)N3CCC[C@H]3C(=O)N2[C@H]1c1ccc(O)cc1 | 0.0553
17 | COCCOC(=O)N1C(=O)[C@@]2(c3ccccc31)[C@H](C(=O)N1CCCCCCC1)[C@H]1C(=O)O[C@H](c3ccccc3)[C@H](c3ccccc3)N1[C@@H]2c1ccccc1OCCO | -1.1
18 | C=CCC(OC(C)=O)[C@@H]1[C@@H](N(Cc2ccc(-c3ccccc3)cc2)C(=O)c2ccc(C)cc2)c2cc(OCCCO)ccc2N1C(=O)Cc1ccc(OC)cc1 (some centres not stated) | 0.768
19 | COC(=O)[C@@]1(Cc2ccc(OC)cc2)[C@H]2c3cc(C(=O)N4CCCC4)n(C[C@H](O)CO)c3C[C@H]2CN1C(=O)c1ccccc1 | 0.933
20 | O=C1O[C@H](c2ccccc2)[C@H](c2ccccc2)N2[C@H]1[C@@H](C(=O)NC[C@H](O)c1ccccc1)[C@]1(C(=O)Nc3ccc(C#CC4=CCCCC4)cc31)[C@H]2c1ccc(O)cc1 | -0.87
21 | COc1ccc([Si](C)(C)[C@@H]2[C@@H](CCO)O[C@]3(C(=O)N(Cc4ccccc4)c4ccc(N(C=O)c5ccccc5)cc43)[C@H]2C)cc1 | -0.858
22 | COc1cc(NN2C(C(O)c3ccccc3)C=CC3C(=O)N(c4ccccc4)C(=O)C32)cc(OC)c1OC (configuration not stated) | 0.179
23 | CN(C)CCCCNC(=O)[C@@H]1C[C@@H]2C(=O)N[C@@H](CCCCN)C(=O)N2[C@@H]1c1cccc(OCCO)c1 | -0.737
24 | COc1c(C)cc(-c2cc3c(c(-c4ccccc4)n2)[Si](C(C)C)(C(C)C)O[C@H]3c2ccccc2)cc1C | -0.016
25 | [N-]=[N+]=NCc1ccccc1C[C@]1(C(=O)NCc2ccccc2)COC(c2ccc(OCCCO)cc2)=N1 | -0.891

Row | Compound | z-score
26 | C=CCOC(=O)[C@@H]1[C@H]2C(=O)O[C@H](c3ccccc3)[C@H](c3ccccc3)N2[C@H](c2ccc(OCCOC(=O)[C@H]3C[C@H]4C(=O)N[C@@H](CCCC[N+](C)(C)C)C(=O)N4[C@H]3c3cccc(OCCO)c3)cc2)[C@@]12C(=O)Nc1ccc(I)cc12 | -0.742
27 | O=C1OCC=C[C@H]2OC34C=CCN(c5ccc(Cl)cc5)C(=O)[C@H]3N(CCCO)C(=O)[C@@H]4[C@@H]12 (some centres not stated) | -0.454
28 | O=c1cccc(-c2ccccc2)o1 | 0.826
29 | C=C(COC)C(=O)CC[C@H](OC(=O)c1cccnc1)c1ccccc1OCCO | -0.706
30 | CCCCCN1CC=CC23O[C@@H]4C=CCCOC(=O)C4[C@H]2C(=O)N(CCCO)[C@@H]3C1=O (some centres not stated) | -0.606
31 | CCN(CC)c1ccc(N2CC=CC34O[C@@H]5C=CCOC(=O)[C@@H]5[C@H]3C(=O)N(CCCCCO)[C@@H]4C2=O)cc1 (some centres not stated) | 0.0564
32 | C#C[C@H]1Oc2ccccc2S(=O)(=O)N2CCC[C@@H]12 | -0.18
33 | O=C1C2C=CC(C(O)c3ccc(B(O)O)cc3)N(Nc3ccc([N+](=O)[O-])cc3)C2C(=O)N1c1ccccc1 (configuration not stated) | -0.213
34 | O=C1OCCC/C=C\[C@H]2OC34C=CCN(CCN5CCOCC5)C(=O)[C@H]3N(CCO)C(=O)[C@@H]4C12 (some centres not stated) | -0.802
35 | CC(=O)n1cc(C(O)C2C=CC3C(=O)N(c4ccccc4)C(=O)C3N2Nc2ccc(C#N)cc2)c2ccccc21 (configuration not stated) | 0.423
36 | COc1ccc(C(=O)Nc2cccc(CN3C(=O)[C@@]4(O[C@@H](CCn5cc([C@H](O)c6ccccc6)nn5)[C@H]([Si](C)(C)c5ccc(OC)cc5)[C@H]4C)c4ccccc43)c2)cc1 | -1.03
37 | COC(=O)[C@@]1(Cc2ccc(F)cc2)[C@H]2c3cc(C(=O)N4CCCC4)n(CCc4ccc(OC)c(Br)c4)c3C[C@H]2CN1C(=O)c1ccccc1 | -0.626
38 | CC(C)N1C(=O)c2ccccc2[C@](C)(C(=O)NC2CC2)[C@@H]1c1ccc(CO)cc1 | 0.747
39 | CCCNC(=O)[C@@]1(C)c2ccccc2C(=O)N(Cc2ccc(OC(F)(F)F)cc2)[C@H]1c1ccc(CO)cc1 | -0.244
40 | C=CCC(OC(C)=O)[C@@H]1[C@@H](N(Cc2ccc(-c3cccc(C(F)(F)F)c3)o2)C(=O)Cc2ccc(OC)cc2)c2cc(OCCCO)ccc2N1C(=O)Cc1ccc(OC)cc1 (some centres not stated) | -0.804
41 | COC(=O)[C@@]1(Cc2ccccc2)[C@H]2c3cc(C(=O)N(C)C)n(Cc4cc(F)c(F)c(F)c4)c3C[C@H]2CN1C(=O)c1ccccc1 | -0.368
42 | C=C(C)[C@@H]1CC=C(C(O)C2C=CC3C(=O)N(Cc4ccccc4)C(=O)C3N2n2cnnc2)CC1 (some centres not stated) | 0.666
